CHX counter – affects cycloheximide protein synthesis inhibition readout, counter-screen; 300,000 tested, 12% active; max response, %; cell reporter, cycloheximide protein synthesis inhibition counterscreen; AID 2314; in the data active = max response mostly above about 13%, no sharp cut-off; inactive = mostly below about 14%; note: read at 38.3 µM for the half of the compounds with a filed dose; 0% is about no effect
Pf growth 48h – inhibits P. falciparum growth in the first generation, 48 h. 310,000 tested, 5.9% active. P. falciparum luciferase growth in erythrocytes, 48 h. Potency, µM (highest dose often 28.7 µM), without a hit: at the top dose activity change, negative = inhibition, actives largely listed as inhibitors; note: potency is the fitted concentration of half-maximal effect; % is set by controls: 0 for no effect and ±100 for the full control effect
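Parasite viability was followed by luminescence of a genomically integrated firefly luciferase. Cultures held 0.1% parasitemia at 2% hematocrit (final), incubated under 5% CO2 at 37 C.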
HCMV inh – human cytomegalovirus inhibition; HFF cells, HCMV-luciferase reporter, 72 h; stronger effect = lower value; activity change, negative = inhibition, % at 57.5 µM; 410,000 tested, 4.5% active; in the data active = activity change below about -60%; inconclusive = no clear call, values can overlap the other calls; inactive = above about -39%; note: % is set by controls: 0 for no effect and ±100 for the full control effect
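Compounds were evaluated in HFFs infected with an HCMV luciferase reporter virus (MOI 1 PFU/cell). Luciferase in lysates collected 72 h post infection served as the replication measure.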
HCV inhibitor – HCV inhibition | Huh7.5.1 HCVcc-Cre infection, luciferase reporter, 44 h | Potency, µM (series often up to 41.8 µM), for inactives: at the top dose activity change, negative = inhibition, most hits filed as inhibitors | 340,000 tested, 3.4% active; note: potency is the fitted concentration of half-maximal effect; % is set by controls: 0 for no effect and ±100 for the full control effect
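A cell-based infection assay in which seeded cells (1,000 per well) receive test compound after 4 h, are inoculated with HCVcc-Cre at approximately 0.5 moi, and are incubated 44 h before luminescence detection.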
Shiga inhibitor – blocks Shiga toxin action in Vero cells; Vero cells, Shiga toxin protein synthesis inhibition reporter; 290,000 tested, 9.2% active; inhibition, % at 38.7 µM; AID 2315; in the data active = inhibition mostly above about 28%, no sharp cut-off; inactive = mostly below about 43%; note: 0% is about no effect
Pf growth 96h – inhibits malaria parasite growth, 96 h; P. falciparum luciferase reporter growth, 96 h; Potency, µM (titrated, usually from 28.7 µM), without a hit: at the highest dose activity change, negative = inhibition, actives largely listed as inhibitors; 320,000 tested, 6.9% active; note: potency is the fitted concentration of half-maximal effect; % is set by controls: 0 for no effect and ±100 for the full control effect
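P. falciparum expressing integrated firefly luciferase, in erythrocytes at 2% hematocrit, 0.05% parasitemia, incubated with compounds 96 h at 37 C, 5% CO2. Growth inhibition read as loss of luminescence; two-generation exposure targets delayed-death apicoplast inhibitors.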
An asterisk follows results filed as active; ? = inconclusive; / = no result given; ! = a repeat was not active; [ ] = dose if it differs, or a comment. This is a sample that favours compounds with a hit; in the whole collection about 21% have one here. Unless noted, calls come from the whole dose curve; as a rule, active = well fitted inhibition curve with a large enough effect; inconclusive = small, poorly fitted or top-dose-only effect, or another doubt; inactive = no such curve, though single readings can be large or run the other way.

SMILES | CHX counter | Pf growth 48h | HCMV inh | HCV inhibitor | Shiga inhibitor | Pf growth 96h
Cc1ccc(S(=O)(=O)NCCc2ccncc2)cc1 | -2 | -4% | 49 | 8% | 13 | 194%
N#CC1=C(N)NC(SCc2ccccc2)=C(C#N)C12CCCCC2 | -1 | -29% | 6 | ? | 25 | 3%
CCCn1c2ccccc2c2cnn(CC(=O)N3CCCC(C)C3)c(=O)c21 (stereo unspecified) | / | / | -62* | / | / | /
CC1CCN(S(=O)(=O)c2ccc3c(c2)CC(C)N3C(=O)C2CCC2)CC1 (stereo unspecified) | 11 | -27% | -4 | ? | 1 | -17%
COc1ccc(/C=N/NC(=O)c2ccc3c(c2)OCCO3)cc1[N+](=O)[O-] | -1 | -3% | -22 | -8% | -2 | ?
COc1ccc(CCN2CCCC(CN(C)Cc3cc(OC)ccc3OC)C2)cc1 (stereo unspecified) | -2 | ? | -9 | 10µM* | 19 | 15µM*
CCc1cccc(C)c1NC(=O)CSc1nc2ccccc2nc1N1CCOCC1 | / | / | 12 | / | / | /
CCn1cc(C(=O)N2CCN(c3ccccc3F)CC2)c(=O)c2cc(S(=O)(=O)N(C)C3CCCCC3)ccc21 | / | / | 20 | / | / | /
COc1cc(N/C(N)=N/c2nc(C)cc(C)n2)cc(OC)c1 | -2 | ? | ? | -24% | -7 | 10µM*
O=C(c1ccncc1)N1CCc2ccccc2C1 | -2 | 30% | 18 | 23% | -9 | 0%
CCOc1ccccc1NC(=O)c1cnccn1 | -2 | ? | -11 | ? | -5 | 12µM*
Brc1ccc2c(c1)OCCOCCOc1cc(Br)ccc1OCCOCCOCCO2 | 0 | ? | / | ? | -5 | ?
C=CCOc1c(Br)cc(CNc2ccc3[nH]c(=O)[nH]c3c2)cc1OCC | 0 | 2% | ? | ? | 25 | 10µM*
Cc1cccnc1C(NC(=O)C1CCN(CCCc2ccccc2)CC1)c1ccc(Cl)cc1 (stereo unspecified) | / | / | 3 | / | / | /
Cc1cc[n+](CC(=O)c2ccc(NC(=O)c3ccccc3)cc2)cc1 | 6 | ? | -37 | 17% | -13 | 15%
O=C(CSc1nc(-c2ccccc2)cs1)NCc1ccco1 | 22* | 20% | 12 | -23% | 44* | /
O=C(c1ccc2c(c1)OCO2)N1CCC2(CC1)Oc1ccc(Cl)cc1C(=O)C21CC(c2cccnc2)=NO1 (stereo unspecified) | -1 | 12µM* | -16 | 37%[8.37 µM] | -4 | 13µM*
COc1cccc(-n2nc(-c3ccnn3-c3ccc(F)cc3)c(=O)n(C)c2=O)c1 | -1 | / | -35 | 16% | 12 | 12µM*
O=C(c1nn2c(C(F)(F)F)cc(-c3cccs3)nc2c1Br)N1CCCc2ccccc21 | 21* | -7% | -15 | ? | 16 | ?
Cc1ccc(NC(=O)Nc2cn(C)c(=O)c3ccccc23)c(Cl)c1 | / | / | 0 | / | / | /
CN(C)c1ccc(CNC(=O)CCc2ccc(S(=O)(=O)N3CCCCCC3)cc2)cc1 | / | 12µM* | 9 | ? | / | ?
CCN1/C(=N\N)c2cccc3cccc1c23 | -6 | -8% | 32 | -20% | -5 | ?
O=C(O)Cc1sc(Nc2ccccc2Cl)nc1-c1ccccc1 | / | / | -61* | / | / | /
COc1cc(/C=N/Nc2nncn2N)ccc1OCc1c(C)no[n+]1[O-] | 13* | ? | 0 | ? | 25 | ?
CC(C)Cc1csc(NC(=O)c2ccc(F)cc2)c1C(=O)O | 40* | -2% | 8 | 10% | 56* | 0%
SMILES | CHX counter | Pf growth 48h | HCMV inh | HCV inhibitor | Shiga inhibitor | Pf growth 96h
COc1ccc(N/C=C\C(=O)c2ccc3c(c2)OCO3)cc1 | 63* | 289% | 58 | -25% | 88* | /
COC(=O)c1ccc(C23CC4(C2)[C@H](CN(Cc2ccc(C(F)(F)F)cc2)[C@@H]4c2ccccc2)C3c2ccc(Cl)nc2)cc1 (stereo partly specified) | -6 | 5.2µM* | 41 | ? | -4 | 12µM*
CN(N=Cc1ccccc1O)c1ccc2ccccc2n1 | / | / | 51 | / | / | /
O=C(/C=C/c1ccccc1)NC(NC(=S)Nc1ccc(Cl)cc1Cl)C(Cl)(Cl)Cl (stereo unspecified) | 2 | ? | / | 10µM* | -9 | 21%
O=C(NCc1ccccc1Cl)c1cccc2c1C(=O)c1ccc(-c3ccc(OC(F)(F)F)cc3)cc1S2(=O)=O | / | / | / | -14% | / | /
COc1ccc(C2CC(c3ccccc3)Oc3cc(C)c(Cl)c(C)c32)cc1 (stereo unspecified) | 1 | / | / | / | -6 | /
Cc1ccc(S(=O)(=O)NCCC(=O)N2CC(C)OC(C)C2)cc1C (stereo unspecified) | / | 34% | 1 | 13%[8.37 µM] | / | 5%
CCc1nn(CC(=O)Nc2ccc(C)c(F)c2)c(=O)c2cc3cc(C)ccc3n12 | / | / | -1 | / | / | /
C=CCNC(=O)c1c(Br)cnn1-c1ccc(C)cc1 | 45* | 305% | 44 | -12% | 59* | 83%
COC(=O)c1nc(NNC(=O)c2ccccc2)sc1-c1ccccc1 | 5 | 18% | 87 | -4% | 18 | 55%
COC(=O)c1cc(OC)c(OC)cc1NC(=O)CN1CCCCC1 | -2 | -3% | -14 | ? | -8 | 7%
Cc1nn(-c2ccccc2)c2nc(N)c(C#N)c(-c3ccc(O)c(O)c3)c12 | -2 | 0% | -62* | 11µM* | -4 | 0%
Cc1ccc(SCCNC(=O)c2ccc(C)c([N+](=O)[O-])c2)cc1 | -4 | -17% | 4 | -26% | 6 | -21%
Cc1nc(=O)c(-c2ccccc2)c(C)n1-c1ccc(S(N)(=O)=O)cc1 | 7 | 3% | 40 | 16% | -13 | /
O=C(Nc1ccc(OC(F)(F)F)cc1)c1cccc(-n2cnnn2)c1 | / | ? | -32 | -20% | / | 10µM*
Cc1nc(NC(=O)CSc2nccn2C)sc1C(=O)N(C)C | 21* | 59% | 25 | 18% | 43* | 0%
COc1cc(/C=C/c2noc(-c3ccccc3O)n2)cc(OC)c1OC | 18 | 74% | 17 | -4% | 26 | 96%
CCc1nn2c(=O)c(S(=O)(=O)Nc3ccc(C(C)C)cc3)c(C)nc2s1 | -1 | -25% | -64*! | -10% | -6 | -2%
COc1ccc(/C=C/C(=O)c2sc(-c3ccc(Cl)cc3)nc2C)cc1 | -2 | ? | / | / | 35 | ?

High-throughput results deposited in PubChem BioAssay by National Center for Advancing Translational Sciences (NCATS).
